Laboratory results from the antibiotic and cytotoxicity screens of Wong et al. (2023).
The whole screen tested about 39,000 compounds, of which about 1,500 (3.8%) were called active. Many of the other results were omitted from the sample, so actives are more common in it than they were.

These molecules were tested on HSkMC (human skeletal muscle cells) (assay: cytotoxicity call (relative viability < 0.9)). Settings: 10 µM.

| SMILES | cytotoxicity call |
| --- | --- |
| C[C@H](CO)N1C[C@H](C)[C@@H](CN(C)C(=O)Nc2ccc(F)cc2)OCCCC[C@H](C)Oc2ccc(NS(=O)(=O)c3cccs3)cc2C1=O | inactive |
| O=C(C[C@@H]1CC[C@@H](NC(=O)c2cnccn2)[C@H](CO)O1)NCc1ccccc1F | inactive |
| C[C@@H]1CCCCO[C@@H](CN(C)Cc2ccc(C(F)(F)F)cc2)[C@@H](C)CN([C@H](C)CO)C(=O)c2cc(NC(=O)Nc3ccccc3)ccc2O1 | inactive |
| C[C@H]1CN([C@@H](C)CO)C(=O)c2cccc(NC(=O)Nc3ccc(C(F)(F)F)cc3)c2O[C@H]1CN(C)C(=O)Nc1cccc2ccccc12 | inactive |
| C[C@H]1CN([C@@H](C)CO)C(=O)c2ccccc2-c2ccccc2CO[C@H]1CN(C)Cc1ccc(Oc2ccccc2)cc1 | inactive |
| C[C@H]1CN([C@@H](C)CO)C(=O)Cc2cc(NC(=O)Nc3cccc4ccccc34)ccc2O[C@H]1CN(C)C(=O)Nc1ccccc1 | inactive |
| COc1ccc(NC(=O)N(C)C[C@@H]2Oc3c(NC(=O)Nc4cccc5ccccc45)cccc3C(=O)N([C@H](C)CO)C[C@@H]2C)cc1 | inactive |
| O=S(=O)(NCC[C@@H]1CC[C@@H](NS(=O)(=O)c2ccccc2Cl)[C@@H](CO)O1)c1ccc(F)cc1 | inactive |
| CCCCCCCCCCNc1cc(CO)c2cc[nH]c2c1 | inactive |
| COc1ccc(NC(=O)N2C[C@@H](O)COC[C@@H]3O[C@H](CC(=O)NC4Cc5ccccc5C4)CC[C@H]32)cc1 | inactive |
| CC(=O)N(C)C[C@@H]1Oc2ncc(C#C[C@@H](C)O)cc2C(=O)N([C@H](C)CO)C[C@@H]1C | inactive |
| C[C@@H]1CN([C@H](C)CO)C(=O)c2cc(NC(=O)Nc3ccc(C(F)(F)F)cc3)ccc2O[C@@H](C)CCCCO[C@H]1CN(C)S(=O)(=O)c1ccc(Cl)cc1 | inactive |
| C[C@H]1CN([C@@H](C)CO)S(=O)(=O)c2ccc(-c3ccc(C(=O)N(C)C)cc3)cc2O[C@@H]1CN(C)C(=O)C1CC1 | inactive |
| COCCNCc1ccc(-c2cc3nccc(Oc4ccc(NC(=O)C5(C(=O)Nc6ccc(F)cc6)CC5)cc4F)c3s2)nc1 | active |
| COc1ccc(S(=O)(=O)N(C)C[C@H]2Oc3ccc(N(C)C)cc3CC(=O)N([C@@H](C)CO)C[C@@H]2C)cc1 | inactive |
| Cc1ccc(S(=O)(=O)Nc2ccc3c(c2)C(=O)N([C@H](C)CO)C[C@H](C)[C@@H](CN(C)Cc2ccncc2)OCCCC[C@H](C)O3)cc1 | inactive |
| CC(C)[Si](C#C[Si](C(C)C)(C(C)C)C(C)C)(O[C@H](C)c1cn([C@H](C)c2ccccc2)nn1)C(C)C | inactive |
| C[C@H](CO)N1C[C@H](C)[C@@H](CN(C)Cc2ccccc2)OCCCC[C@H](C)Oc2ccc(NC(=O)Nc3cccc4ccccc34)cc2C1=O | active |
